This note sets out measurements from PubChem BioAssay (Tox21).

Test [1] is described as follows: qHTS assay to identify aromatase inhibitors - cell viability counter screen (AID 743084).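 Further: cells stimulated with testosterone during compound exposure; nearly all actives have a fitted effect of over 55% in size.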
Test [2] deals with Aryl hydrocarbon receptor (Homo sapiens) (UniProt P35869). The test is described as follows: qHTS assay to identify small molecule that activate the aryl hydrocarbon receptor (AhR) signaling pathway (AID 743085). Further: nearly all actives have a fitted effect of over 15% in size. Further: potency means the concentration at half of the fitted maximal effect.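 On activation: HG2L7.5c1 human HepG2 liver cells with stably integrated DRE-driven firefly reporter; series mostly up to about 70 µM.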 A digest of the protocol:
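Steps: seed HepG2-AhR-luc cells; allow 5 h at 37C; pin-transfer test compound or vehicle; incubate 24 h at 37C; add viability dye (30 min, 37C) and read fluorescence; add luciferase substrate (30 min, RT) and read luminescence.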
(In qHTS, concentration-response curves come from the screen itself.)

Test [3] in a line: qHTS assay to identify small molecule that activate the aryl hydrocarbon receptor (AhR) signaling pathway - cell viability counter screen (AID 743086). Further: series mostly up to about 70 µM; nearly all actives have a fitted effect of over 45% in size. A digest of the protocol: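 Cytotoxicity counter screen: CellTiter-Fluor signal (30 min, 37 C) in 4000 HepG2 cells/well carrying the DRE-luciferase reporter, following 24 h compound exposure at 37 C.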
Test [4] concerns the target Peroxisome proliferator-activated receptor gamma (Homo sapiens) (UniProt P37231). The test is described as follows: qHTS assay to identify small molecule antagonists of the peroxisome proliferator-activated receptor gamma (PPARg) signaling pathway (AID 743191; calls by dose curve; further: series mostly up to about 63 µM; nearly all actives have a fitted effect of over 30% in size). Put shortly:
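Beta-lactamase reporter under UAS control in HEK293H PPARg-bla cells; compound treatment 17 h at 37C. Read-out: fluorescence intensity after 1 h room-temperature incubation with LiveBLAzer B/G FRET substrate.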

Test [5] can be described thus: qHTS assay to identify small molecule antagonists of the peroxisome proliferator-activated receptor gamma (PPARg) signaling pathway - cell viability counter screen (AID 743194). Further: nearly all actives have a fitted effect of over 55% in size. To be noted: Potency: co-treated with 50 nM rosiglitazone unless noted. A digest of the protocol: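 Viability was measured as CellTiter-Glo luminescence in GeneBLAzer PPARg UAS-bla HEK293H cells. These cells had been exposed 17 h at 37 C to compounds together with rosiglitazone at 50 nM final, with the beta-lactamase readout taken in the same wells.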

Test [6] in a line: qHTS assay for small molecule agonists of the antioxidant response element (ARE) signaling pathway (AID 743202; active means well fitted activation curve with a large enough effect in the signal ratio in the repeat runs, not every such curve was filed as active; the % refers to the signal ratio). Put shortly: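 Beta-lactamase reporter activity, read as fluorescence intensity, reflects ARE/Nrf2 pathway induction in HepG2 cells after 16 h compound exposure at 37 C; substrate loading was 2 h at room temperature.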
A short description of test [7]: qHTS assay for small molecule agonists of the antioxidant response element (ARE) signaling pathway - cell viability counter screen (AID 743203; calls by dose curve; further: nearly all actives have a fitted effect of over 55% in size). A digest of the protocol:
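Viability counter screen: CellTiter-Glo luminescence, read after 30 min at room temperature, in ARE-bla HepG2 wells. Compound exposure lasted 16 h at 37C/5% CO2, following a 5 h pre-incubation of the cells after plating.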

Test [8] can be described thus: qHTS assay for small molecule activators of the heat shock response signaling pathway (AID 743210; active means well fitted activation curve with a large enough effect in the signal ratio in the repeat runs, with a control signal flat, not every such curve was filed as active; the % refers to the signal ratio;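 further: HeLa cells with beta-lactamase reporter driven by heat shock elements; series mostly up to about 63 µM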). A digest of the protocol: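 Fluorescence from a cleaved B/G FRET substrate (2.5 h, room temp) reports HSE-driven beta-lactamase in HeLa cells treated 5 h at 37 C with DMSO-dissolved compounds.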
Test [9] can be described thus: qHTS assay to identify small molecule agonists of the peroxisome proliferator-activated receptor delta (PPARd) signaling pathway - cell viability counter screen (AID 743211). Further: nearly all actives have a fitted effect of over 55% in size. Put shortly: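 Viability of GeneBLAzer PPARd UAS-bla HEK293H cells was assessed after 17 h compound incubation at 37C, using CellTiter-Glo reagent added after the reporter read and luminescence recorded 30 min later.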

Test [10] in a line: qHTS assay to identify small molecule antagonists of the peroxisome proliferator-activated receptor delta (PPARd) signaling pathway - cell viability counter screen (AID 743213). Further: nearly all actives have a fitted effect of over 50% in size. A digest of the protocol: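 HEK293H cells with the PPARd UAS-bla reporter, co-treated 17 h at 37 C with compounds and L165041 (300 nM final), were lysed with CellTiter-Glo. Luminescence indicated viable cell content.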

Test [11] addresses Bile acid receptor (Homo sapiens) (UniProt Q96RI1). The test is described as follows: qHTS assay to identify small molecule antagonists of the farnesoid-X-receptor (FXR) signaling pathway (AID 743217; active means well fitted inhibition curve with a large enough effect in the signal ratio in the repeat runs, not every such curve was filed as active; the % refers to the signal ratio). A digest of the protocol: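 Antagonist mode: chenodeoxycholic acid at 50 uM final stimulates a UAS-driven beta-lactamase reporter in HEK 293T FXR-bla cells during 16 h, 37C compound exposure. Read-out is FRET substrate fluorescence after 2 h at room temperature.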

A short description of test [12]: qHTS assay to identify small molecule agonists of the farnesoid-X-receptor (FXR) signaling pathway - cell viability counter screen (AID 743218). Further: nearly all actives have a fitted effect of over 45% in size. Put shortly: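 Viability counter screen in the same wells: CellTiter-Glo luminescence, 30 min room-temperature incubation, measured after the beta-lactamase read. Cells were GeneBLAzer FXR-UAS-bla HEK 293T, compound-treated 16 h at 37C.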

The target of test [13] is Bile acid receptor (Homo sapiens) (UniProt Q96RI1). The test is described as follows: qHTS assay to identify small molecule agonists of the farnesoid-X-receptor (FXR) signaling pathway (AID 743220; active means well fitted activation curve with a large enough effect in the signal ratio in the repeat runs, not every such curve was filed as active; the % refers to the signal ratio). Put shortly: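 FXR-UAS-bla HEK 293T cells carrying a UAS-driven beta-lactamase reporter were plated for 5 h at 37C/5% CO2, then exposed to DMSO-dissolved Tox21 10K compounds for 16 h at 37C. A LiveBLAzer B/G FRET substrate was loaded for 2 h at room temperature before fluorescence reading.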
Chain of Bile acid receptor (Homo sapiens) (Q96RI1 whole entry, looked up): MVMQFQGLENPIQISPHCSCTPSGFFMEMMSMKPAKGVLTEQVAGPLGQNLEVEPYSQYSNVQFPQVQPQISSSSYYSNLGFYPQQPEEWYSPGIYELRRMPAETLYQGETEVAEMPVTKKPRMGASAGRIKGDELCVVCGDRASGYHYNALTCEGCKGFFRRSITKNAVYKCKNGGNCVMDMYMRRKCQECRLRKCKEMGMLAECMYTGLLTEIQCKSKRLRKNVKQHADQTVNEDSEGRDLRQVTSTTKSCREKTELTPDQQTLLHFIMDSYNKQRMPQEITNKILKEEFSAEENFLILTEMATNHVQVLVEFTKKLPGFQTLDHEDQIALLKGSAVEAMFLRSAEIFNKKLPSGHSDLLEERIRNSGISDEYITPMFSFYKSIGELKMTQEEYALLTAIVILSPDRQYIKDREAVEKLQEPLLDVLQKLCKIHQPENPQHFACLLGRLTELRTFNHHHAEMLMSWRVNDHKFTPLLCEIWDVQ

Test [14] is described as follows: qHTS assay to identify small molecule antagonists of the farnesoid-X-receptor (FXR) signaling pathway - cell viability counter screen (AID 743221; active means well fitted cell-killing curve with a large enough effect in the repeat runs, not every such curve was filed as active; further: nearly all actives have a fitted effect of over 50% in size). A digest of the protocol:
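Quantitative HTS of the Tox21 10K library run in parallel with the beta-lactamase reporter read. HEK 293T cells carrying a UAS-driven bla reporter got compound and 50 uM CDCA (final) for 16 h; ATP-based luminescence followed.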

For test [15], the target named is Vitamin D3 receptor (Homo sapiens) (UniProt P11473). As to the kind of experiment: qHTS assay to identify small molecule agonists of the vitamin D receptor (VDR) signaling pathway (AID 743222; calls by dose curve). A digest of the protocol:
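Agonist mode, beta-lactamase reporter: fluorescence from LiveBLAzer B/G FRET substrate (2 h, room temperature) read after 16 h compound treatment at 37 C of VDR-bla cells, which were pre-incubated 4 h after seeding.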

Test [16] has the same target. As to the kind of experiment: qHTS assay to identify small molecule antagonists of the vitamin D receptor (VDR) signaling pathway (AID 743223; active means well fitted inhibition curve with a large enough effect in the signal ratio in the repeat runs, not every such curve was filed as active; the % refers to the signal ratio). A digest of the protocol: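 Fluorescence from LiveBLAzer B/G FRET substrate, read after 2 h at room temperature, reflects beta-lactamase reporter activity in VDR-bla cells treated 16 h at 37C with compounds and agonist 1alpha,25-dihydroxyvitamin D3 (3 nM final).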

Test [17] concerns the target Peroxisome proliferator-activated receptor gamma (Homo sapiens) (UniProt P37231). As to the kind of experiment: qHTS assay to identify small molecule agonists of the peroxisome proliferator-activated receptor gamma (PPARg) signaling pathway (AID 743094; active means well fitted activation curve with a large enough effect in the signal ratio in the repeat runs, not every such curve was filed as active; the % refers to the signal ratio). Put shortly: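 Agonist activity was taken from a beta-lactamase reporter (FRET substrate, 1 h at room temperature) in HEK293H cells carrying a PPARg UAS-bla construct. Compounds in DMSO were incubated 17 h at 37C after a 5 h cell pre-incubation.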

The nature of test [18]: qHTS assay for small molecule activators of the heat shock response signaling pathway - cell viability counter screen (AID 743209). Further: nearly all actives have a fitted effect of over 50% in size. A digest of the protocol: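 Cytotoxicity counter screen run in the same wells as the heat-shock bla reporter assay: HeLa HSE-bla cells, 5 h compound exposure at 37 C, viability read by CellTiter-Glo luminescence.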
Test [19] has as its target Peroxisome proliferator-activated receptor delta (Homo sapiens) (UniProt Q03181). The test is described as follows: qHTS assay to identify small molecule agonists of the peroxisome proliferator-activated receptor delta (PPARd) signaling pathway (AID 743212; calls by dose curve;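 further: HEK293H cells with PPARd UAS beta-lactamase reporter GeneBLAzer system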). Put shortly: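 Steps: seed PPARd-bla HEK293H cells; incubate 5 h, 37 C, 5% CO2; add compounds in DMSO; incubate, 37 C; add LiveBLAzer B/G FRET substrate; hold 2 h at room temperature; measure fluorescence.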

Test [20] shares this target. The test is described as follows: qHTS assay to identify small molecule antagonists of the peroxisome proliferator-activated receptor delta (PPARd) signaling pathway (AID 743215; active means well fitted inhibition curve with a large enough effect in the signal ratio in the repeat runs, not every such curve was filed as active; the % refers to the signal ratio;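 further: cells stimulated with agonist L165041 at 300 nM final during compound exposure; series mostly up to about 62 µM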). A digest of the protocol: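 Agonist L165041 (300 nM final) added with compound to PPARd-bla HEK293H UAS-bla reporter cells; 17 h incubation at 37 C. Read-out: LiveBLAzer FRET substrate, 2 h at room temperature, fluorescence intensity.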

The structures appear in SMILES notation. Where “and” joins values, the source holds several entries; their conditions need not be identical. Equal entries are not always repeated. Records with an inconclusive call do not appear. Calls of active or inactive are those of the source. Unless noted, the call rests on the fitted dose curve; in most records, active means well fitted curve in the direction sought with a large enough effect in the repeat runs; inconclusive means weak or mixed curves; inactive means no such curve, though single readings can be large; an effect the other way counts as inactive or inconclusive.

Chain of Aryl hydrocarbon receptor (Homo sapiens) (P35869 whole entry, looked up): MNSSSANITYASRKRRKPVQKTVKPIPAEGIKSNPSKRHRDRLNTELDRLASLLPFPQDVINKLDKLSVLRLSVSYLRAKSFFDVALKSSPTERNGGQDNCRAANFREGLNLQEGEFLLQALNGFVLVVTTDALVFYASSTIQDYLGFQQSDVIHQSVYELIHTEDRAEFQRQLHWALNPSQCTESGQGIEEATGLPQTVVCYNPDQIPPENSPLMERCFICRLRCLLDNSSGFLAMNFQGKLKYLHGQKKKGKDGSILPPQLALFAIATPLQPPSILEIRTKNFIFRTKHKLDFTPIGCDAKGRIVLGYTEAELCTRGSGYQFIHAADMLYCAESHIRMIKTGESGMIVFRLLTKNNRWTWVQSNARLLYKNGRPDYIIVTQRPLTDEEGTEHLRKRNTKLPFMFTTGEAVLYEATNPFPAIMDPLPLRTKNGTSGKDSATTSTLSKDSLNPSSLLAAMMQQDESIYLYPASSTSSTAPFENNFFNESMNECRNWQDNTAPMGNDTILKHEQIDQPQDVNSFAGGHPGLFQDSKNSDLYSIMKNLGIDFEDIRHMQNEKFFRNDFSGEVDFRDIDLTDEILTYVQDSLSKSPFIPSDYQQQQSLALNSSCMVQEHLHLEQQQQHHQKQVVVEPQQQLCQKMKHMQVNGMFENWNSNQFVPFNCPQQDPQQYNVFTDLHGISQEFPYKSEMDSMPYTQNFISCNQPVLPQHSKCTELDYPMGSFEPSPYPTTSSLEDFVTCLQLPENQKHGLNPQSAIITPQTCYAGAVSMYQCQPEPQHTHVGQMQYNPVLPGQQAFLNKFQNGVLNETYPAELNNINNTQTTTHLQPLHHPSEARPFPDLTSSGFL
Chain of Vitamin D3 receptor (Homo sapiens) (P11473 whole entry, looked up): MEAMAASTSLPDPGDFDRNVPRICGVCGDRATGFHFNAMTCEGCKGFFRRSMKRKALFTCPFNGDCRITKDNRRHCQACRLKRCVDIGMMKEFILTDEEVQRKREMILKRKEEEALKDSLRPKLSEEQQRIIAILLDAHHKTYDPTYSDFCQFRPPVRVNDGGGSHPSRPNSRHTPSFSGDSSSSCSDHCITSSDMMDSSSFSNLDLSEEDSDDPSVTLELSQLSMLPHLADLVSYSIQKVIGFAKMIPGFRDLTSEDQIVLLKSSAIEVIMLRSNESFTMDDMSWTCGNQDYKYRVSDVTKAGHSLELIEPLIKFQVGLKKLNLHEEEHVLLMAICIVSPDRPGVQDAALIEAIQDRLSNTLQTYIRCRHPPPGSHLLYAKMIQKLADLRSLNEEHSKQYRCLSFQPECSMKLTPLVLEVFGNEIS
Chain of Peroxisome proliferator-activated receptor gamma (Homo sapiens) (P37231 whole entry, looked up): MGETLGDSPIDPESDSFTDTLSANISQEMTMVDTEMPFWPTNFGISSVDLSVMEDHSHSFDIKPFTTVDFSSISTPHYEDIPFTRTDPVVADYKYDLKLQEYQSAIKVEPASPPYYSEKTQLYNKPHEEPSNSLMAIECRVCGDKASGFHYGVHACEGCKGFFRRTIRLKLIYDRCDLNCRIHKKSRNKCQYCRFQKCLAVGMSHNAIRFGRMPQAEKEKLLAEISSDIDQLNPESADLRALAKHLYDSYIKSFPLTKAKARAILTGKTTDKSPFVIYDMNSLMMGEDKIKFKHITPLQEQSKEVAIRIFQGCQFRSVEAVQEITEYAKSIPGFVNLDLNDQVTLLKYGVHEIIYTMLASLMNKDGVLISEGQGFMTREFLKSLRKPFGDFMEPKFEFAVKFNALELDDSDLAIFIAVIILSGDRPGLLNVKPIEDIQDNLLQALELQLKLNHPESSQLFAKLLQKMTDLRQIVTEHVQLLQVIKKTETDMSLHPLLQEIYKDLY
Chain of Peroxisome proliferator-activated receptor delta (Homo sapiens) (Q03181 whole entry, looked up): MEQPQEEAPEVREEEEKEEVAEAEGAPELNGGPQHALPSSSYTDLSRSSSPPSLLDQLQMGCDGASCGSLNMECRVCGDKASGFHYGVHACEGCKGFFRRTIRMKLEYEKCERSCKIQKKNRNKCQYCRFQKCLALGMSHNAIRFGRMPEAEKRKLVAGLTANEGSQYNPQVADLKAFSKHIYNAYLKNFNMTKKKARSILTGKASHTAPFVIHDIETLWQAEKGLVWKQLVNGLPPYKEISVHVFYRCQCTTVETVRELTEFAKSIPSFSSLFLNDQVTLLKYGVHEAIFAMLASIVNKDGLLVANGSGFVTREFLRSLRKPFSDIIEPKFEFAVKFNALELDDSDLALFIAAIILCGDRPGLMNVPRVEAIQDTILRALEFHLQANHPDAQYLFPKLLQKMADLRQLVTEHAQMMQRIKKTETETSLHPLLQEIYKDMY

Take `O=Cc1ccc(CO)o1`: the Potency result in test [1], in [2], in [3], in [4], in test [5] and in test [6] was “inactive” in each case. Moreover, the Potency entry in test [7], in test [8], in test [9], in [10], in test [11] and in test [12] was “inactive” each time. For the same compound, the Potency result in test [13], in [14] and in test [16] was “inactive” throughout. Moreover, the compound was called inactive in test [15].
For the compound `Nc1cccc(C(F)(F)F)c1`, the Potency entry in test [1], in test [2], in test [3], in test [17], in [5] and in test [7] was “inactive” throughout. The Potency entry in test [18], in test [8], in test [9], in test [19], in [10] and in test [20] was “inactive” throughout. The Potency entry in test [11], in [12] and in test [13] was “inactive” each time.
For `CC(O)CNCC(C)O` (configuration not stated), the Potency result in test [1], in test [2], in test [3], in test [4], in [5] and in test [7] was “inactive” each time. The Potency result in test [8], in [9], in [19], in [10], in test [20] and in test [12] was “inactive” in each case. The Potency result in test [14] and in [16] was “inactive” in each case. Also, the call in test [15] was inactive.
Take `O=C(O)C1=NN(c2ccc(S(=O)(=O)O)cc2)C(=O)C1`: the Potency result in test [1], in test [2], in test [3], in [4], in [5] and in test [6] was “inactive” each time. The Potency entry in test [7], in [8], in test [9], in [19], in test [10] and in [20] was “inactive” each time. Also, the Potency result in [12] and in [14] was “inactive” throughout.
For `CC1=CC(=O)CC(C)(C)C1`, the Potency entry in test [1], in test [2], in test [3], in test [4], in [5] and in test [6] was “inactive” throughout. Besides, the Potency entry in test [7], in test [18], in test [9], in test [19], in [10] and in test [20] was “inactive” in each case. The Potency result in [12], in test [14] and in test [16] was “inactive” in each case. Besides, in [15], the call was inactive.
Turning to `CCc1cccc(O)c1`, the Potency entry in test [1], in test [2], in [3], in test [4], in test [5] and in test [6] was “inactive” throughout. Further, the Potency entry in test [7], in test [18], in test [8], in test [9], in test [19] and in [10] was “inactive” throughout. Besides, the Potency entry in test [20], in test [11], in [12], in test [13], in test [14] and in [16] was “inactive” throughout. Further, the result in [15] was inactive.
For `CC(COCC(C)OC(=O)c1ccccc1)OC(=O)c1ccccc1` (configuration not stated), the Potency entry in [1], in [2], in test [3], in [4], in test [5] and in test [6] was “inactive” each time. The Potency entry in test [7], in [8], in [9], in [19], in [10] and in [20] was “inactive” each time. The Potency entry in test [11], in test [12], in [13] and in test [16] was “inactive” each time. The result in test [15] was inactive.
Take `O=c1c(O)c(-c2ccc(O)c(O)c2)oc2cc(O)cc(O)c12`: the Potency entry in test [1], in [3], in [4], in [5], in test [6] and in test [7] was “inactive” each time. The Potency result in [18], in test [9], in test [10], in test [12] and in test [16] was “inactive” each time. The Potency in test [2] was 61.2 µM (active) and 54.9 µM (active) and 61.1 µM (active). In test [15], the call was inactive.
`CC(C)=CCC/C(C)=C/C=O`: the Potency entry in [1], in [2], in test [3], in [4], in [5] and in [6] was “inactive” throughout. Also, the Potency result in [7], in [18], in [8], in [9], in test [19] and in [10] was “inactive” in each case. In addition, the Potency result in test [20], in [12], in [14] and in test [16] was “inactive” in each case. In addition, in [15], the compound was called inactive.
